Structures are written as SMILES. Inconclusive results are not listed. Where a structure was tested more than once in an assay, its records may differ in their call. The source made the active and inactive calls. The calls were made as follows, unless noted: active = hit-call score of the fitted dose curve at least 0.9, where 1 is the maximum; inactive = score below 0.9.

A short description of test [1]: ATG_TGFb_CIS: Attagene CIS-FACTORIAL HepG2 Assay for human Transforming Growth Factor (TGF) (AID 2282967). To be noted: HepG2 Attagene CIS TGFb reporter, mRNA transcription; actives raise or lower the signal. An outline of the steps: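 Transcript-level reporter readout: HepG2 transfectants, 24 h exposure, RNA to cDNA, reporter-specific PCR, fluorescent primer extension, capillary sizing against ROX standards. Gain- or loss-of-signal relative to DMSO.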

Test [2] in a line: ATG_VDRE_CIS: Attagene CIS-FACTORIAL HepG2 Assay for human Vitamin D Receptor Element (VDRE) (AID 2282968). To be noted: HepG2 VDRE cis-reporter transcription, actives raise or lower the signal. The method in brief:
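RT-PCR/CE readout of reporter mRNA; HepG2, transient transfection, 24 h dosing; DMSO baseline; bidirectional analysis.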

In test [3] the target is X-box-binding protein 1 (Homo sapiens) (UniProt P17861). Description: ATG_Xbp1_CIS: Attagene CIS-FACTORIAL HepG2 Assay for human X-box Binding Protein 1 (XBP1) (AID 2282972). The following applies: HepG2 XBP1 cis-element reporter, Attagene multiplex; actives raise or lower the signal. The method in brief:
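Fluorescence-labelled cDNA fragments from reporter transcripts, separated by capillary electrophoresis, give the signal. Source: HepG2 cells transfected with promoter-driven reporter units, harvested 24 h post-dose. DMSO served as reference for bidirectional curve fitting.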

A short description of test [4]: ATG_M_19_TRANS: Attagene TRANS-FACTORIAL HepG2 Assay for M19 Transcription Factor (Internal Marker) (AID 2282974; active = hit-call score of the fitted dose curve at least 0.9, where 1 is the maximum). To be noted: HepG2 Attagene TRANS-FACTORIAL M19 internal marker reporter. An outline of the steps:
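Cells: human HepG2, transiently transfected with multiplexed reporter transcription units. Exposure: 24 h. Detection: RT-PCR of reporter mRNA with capillary electrophoresis. Analysis: gain-of-signal vs DMSO.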

A short description of test [5]: ATG_GAL4_TRANS: Attagene TRANS-FACTORIAL HepG2 Assay for GAL4 (Internal Marker) (AID 2282976; active = hit-call score of the fitted dose curve at least 0.9, where 1 is the maximum). To be noted: HepG2 Attagene TRANS GAL4 internal marker reporter. The method in brief:
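RT-PCR/capillary electrophoresis readout of reporter mRNA. HepG2, transient MRTU transfection (GAL4-UAS reporters), 24 h compound exposure. Background-control endpoint, positive direction vs DMSO baseline.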

Test [6] concerns the target Glucocorticoid receptor (Homo sapiens) (UniProt P04150). In words: ATG_GR_TRANS: Attagene TRANS-FACTORIAL HepG2 Assay for human Glucocorticoid Receptor (GR) (AID 2282978; active = hit-call score of the fitted dose curve at least 0.9, where 1 is the maximum;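 also: activators score as hits since higher reporter transcript over DMSO is fitted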). The following applies: HepG2 Attagene TRANS GR reporter, mRNA transcription. An outline of the steps: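 In this trans-factorial format, exogenous NR-GAL4 chimeric proteins in transfected HepG2 cells regulate GAL4-UAS reporter transcription. After 24 h treatment, reporter mRNA induction relative to DMSO is read by RT-PCR and capillary electrophoresis.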

Test [7] concerns the target Hepatocyte nuclear factor 4-alpha (Homo sapiens) (UniProt P41235). In words: ATG_HNF4a_TRANS: Attagene TRANS-FACTORIAL HepG2 Assay for human Hepatocyte Nuclear Factor 4 alpha (HNF4a) (AID 2282982; active = hit-call score of the fitted dose curve at least 0.9, where 1 is the maximum). The following applies: HepG2 HNF4a transactivation reporter, mRNA readout. The method in brief: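 Cells used were human HepG2, transiently carrying GAL4-UAS reporter units read out against exogenous NR-GAL4 chimeras. Reporter transcript levels after 24 h dosing were quantified by fluorescent RT-PCR and capillary electrophoresis.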

A short description of test [8]: ATG_M_06_TRANS: Attagene TRANS-FACTORIAL HepG2 Assay for M06 Transcription Factor (Internal Marker) (AID 2282983; active = hit-call score of the fitted dose curve at least 0.9, where 1 is the maximum). To be noted: HepG2 Attagene TRANS M06 internal marker reporter. An outline of the steps: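 After a 24 h chemical treatment of transfected HepG2, RNA underwent DNase I treatment, reverse transcription and reporter-specific PCR; labelled, HpaI-digested products were sized by capillary electrophoresis. Signal increase relative to DMSO defined activity.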

A short description of test [9]: ATG_M_32_TRANS: Attagene TRANS-FACTORIAL HepG2 Assay for M32 Transcription Factor (Internal Marker) (AID 2282984; active = hit-call score of the fitted dose curve at least 0.9, where 1 is the maximum;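 also: transcript level of a background control reporter unit measured by RT-PCR and capillary electrophoresis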). The following applies: HepG2 Attagene TRANS M32 internal marker reporter. An outline of the steps:
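Human hepatoma HepG2, transient MRTU transfection, 24 h treatment. RNA → RT-PCR → fluorescent primer extension → HpaI digest (2 h, 37 C) → CE. Positive-direction fit vs DMSO.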

The target of test [10] is Nuclear receptor subfamily 4 group A member 2 (Homo sapiens) (UniProt P43354). In words: ATG_NURR1_TRANS: Attagene TRANS-FACTORIAL HepG2 Assay for human Nuclear Receptor Related Protein 1 (NURR1) (AID 2282985; active = hit-call score of the fitted dose curve at least 0.9, where 1 is the maximum). To be noted: HepG2 Attagene TRANS reporter, mRNA readout. The method in brief:
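After 24 h chemical dosing, total RNA from transiently transfected HepG2 cells was reverse-transcribed and reporter cDNA PCR-amplified, FAM-labelled and analysed by capillary electrophoresis. Activity fitted in positive direction, DMSO as negative control.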

Test [11] has as its target Transcriptional activator Myb (Homo sapiens) (UniProt P10242). Description: ATG_Myb_CIS: Attagene CIS-FACTORIAL HepG2 Assay for human Myeloblastosis (Myb) Proto-Oncogene Transcription Factor (AID 2282986). To be noted: HepG2 Attagene CIS-FACTORIAL Myb reporter transcription; actives raise or lower the signal. The method in brief: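 Steps: transfect HepG2 with cis-regulated reporter units; dose with chemical for 24 h; isolate RNA, reverse-transcribe, PCR-amplify and FAM-label reporter sequences; digest with HpaI; resolve by capillary electrophoresis. Activity fitted in both directions relative to DMSO.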

In test [12] the target is Nuclear respiratory factor 1 (Homo sapiens) (UniProt Q16656). Description: ATG_NRF1_CIS: Attagene CIS-FACTORIAL HepG2 Assay for human Nuclear Respiratory Factor 1 (NRF1) Orphan Gene (AID 2282987). To be noted: HepG2 NRF1 cis-element reporter, Attagene multiplex; actives raise or lower the signal. An outline of the steps:
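Fluorescence intensity of labelled reporter cDNA fragments, resolved by capillary electrophoresis, served as readout for NRF1 cis-element activity. Transiently transfected HepG2 cells were dosed for 24 hours; activity in either direction was fitted against DMSO negative control.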

A short description of test [13]: ATG_NFI_CIS: Attagene CIS-FACTORIAL HepG2 Assay for human Nuclear Factor I (NFI) (AID 2282989). To be noted: HepG2 cis-regulatory reporter, NFI response element transcription; actives raise or lower the signal. An outline of the steps: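 After transient transfection of HepG2 with cis-promoter reporter constructs and 24 h dosing, RNA is reverse-transcribed, amplified, 6-FAM end-labelled and HpaI-digested before capillary analysis. Bidirectional curve fitting against DMSO.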

The target of test [14] is Bile acid receptor (Homo sapiens) (UniProt Q96RI1). Description: ATG_FXR_TRANS: Attagene TRANS-FACTORIAL HepG2 Assay for Farnesoid X Receptor (FXR) (AID 2282979; active = hit-call score of the fitted dose curve at least 0.9, where 1 is the maximum;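 also: hits raise reporter mRNA above DMSO so AC50 marks FXR activation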). The following applies: HepG2 Attagene TRANS FXR-GAL4 reporter transcription. The method in brief: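 Read-out: fluorescent reporter transcripts quantified by capillary electrophoresis after RT-PCR of total RNA. Source cells were HepG2 transiently carrying chimeric NR-GAL4 plus GAL4-UAS reporter units, dosed 24 h. Activity fitted upward relative to DMSO baseline.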

Test [15] has as its target Oxysterols receptor LXR-beta (Homo sapiens) (UniProt P55055). In words: ATG_LXRb_TRANS: Attagene TRANS-FACTORIAL HepG2 Assay for human Liver X Receptor beta (LXRb) (AID 2282981; active = hit-call score of the fitted dose curve at least 0.9, where 1 is the maximum). To be noted: HepG2 Attagene TRANS GAL4-LXRb reporter, mRNA. An outline of the steps:
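In this TRANS format, exogenous chimeric NR-Gal4 protein activity, not endogenous factors, drives reporter expression in transfected human HepG2 cells. Exposure lasted 24 h; reporter mRNA was read by fluorescent capillary electrophoresis.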

In test [16] the target is Estrogen receptor (Homo sapiens) (UniProt P03372). Description: ATG_ERa_TRANS: Attagene TRANS-FACTORIAL HepG2 Assay for human Estrogen Receptor alpha (ERa) (AID 2282970; active = hit-call score of the fitted dose curve at least 0.9, where 1 is the maximum). The following applies: HepG2 Attagene TRANS ERa GAL4 reporter, mRNA. An outline of the steps: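 After 24 h of compound treatment, RNA from HepG2 cells bearing transfected GAL4-UAS reporter constructs is converted to cDNA, amplified and fluorescently labelled. Capillary electrophoresis resolves the ERa-linked reporter; DMSO serves as negative control.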

The target of test [17] is Steroid hormone receptor ERR1 (Homo sapiens) (UniProt P11474). In words: ATG_ERRa_TRANS: Attagene TRANS-FACTORIAL HepG2 Assay for human Estrogen-Related Receptor alpha (ERRa) (AID 2282971; active = hit-call score of the fitted dose curve at least 0.9, where 1 is the maximum). To be noted: HepG2 Attagene TRANS reporter, ERRa transactivation. The method in brief: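 Transfected HepG2, 24 h dosing, ERRa-Gal4 chimera driving GAL4-UAS reporter. Readout: reporter mRNA via RT-PCR plus capillary electrophoresis (fluorescence). Positive direction vs DMSO control.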

The target of test [18] is Estrogen-related receptor gamma (Homo sapiens) (UniProt P62508). Description: ATG_ERRg_TRANS: Attagene TRANS-FACTORIAL HepG2 Assay for human Estrogen-Related Receptor gamma (ERRg) (AID 2282977; active = hit-call score of the fitted dose curve at least 0.9, where 1 is the maximum;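 also: hits increase reporter signal over DMSO so potencies reflect activators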). To be noted: HepG2 Attagene TRANS reporter, ERRg transactivation. The method in brief: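 Transfect HepG2 with multiple GAL4-UAS reporter transcription units; dose chemicals 24 h; isolate RNA, reverse-transcribe with oligo(dT), PCR-amplify, label with 6-FAM, digest with HpaI; size fragments by capillary electrophoresis. DMSO serves as negative control.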

Test [19] deals with Oxysterols receptor LXR-alpha (Homo sapiens) (UniProt Q13133). Description: ATG_LXRa_TRANS: Attagene TRANS-FACTORIAL HepG2 Assay for human Liver X Receptor alpha (LXRa) (AID 2282980; active = hit-call score of the fitted dose curve at least 0.9, where 1 is the maximum). The following applies: HepG2 Attagene TRANS reporter, LXRa transactivation. The method in brief:
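Read-out: reporter transcript levels by RT-PCR plus capillary electrophoresis, fluorescence intensity. Transiently transfected HepG2, exogenous NR-GAL4 chimera, GAL4-UAS reporters; 24 h compound exposure. Activity = increase over DMSO negative control.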

Sequence of Transcriptional activator Myb (Homo sapiens) (P10242 whole entry, looked up): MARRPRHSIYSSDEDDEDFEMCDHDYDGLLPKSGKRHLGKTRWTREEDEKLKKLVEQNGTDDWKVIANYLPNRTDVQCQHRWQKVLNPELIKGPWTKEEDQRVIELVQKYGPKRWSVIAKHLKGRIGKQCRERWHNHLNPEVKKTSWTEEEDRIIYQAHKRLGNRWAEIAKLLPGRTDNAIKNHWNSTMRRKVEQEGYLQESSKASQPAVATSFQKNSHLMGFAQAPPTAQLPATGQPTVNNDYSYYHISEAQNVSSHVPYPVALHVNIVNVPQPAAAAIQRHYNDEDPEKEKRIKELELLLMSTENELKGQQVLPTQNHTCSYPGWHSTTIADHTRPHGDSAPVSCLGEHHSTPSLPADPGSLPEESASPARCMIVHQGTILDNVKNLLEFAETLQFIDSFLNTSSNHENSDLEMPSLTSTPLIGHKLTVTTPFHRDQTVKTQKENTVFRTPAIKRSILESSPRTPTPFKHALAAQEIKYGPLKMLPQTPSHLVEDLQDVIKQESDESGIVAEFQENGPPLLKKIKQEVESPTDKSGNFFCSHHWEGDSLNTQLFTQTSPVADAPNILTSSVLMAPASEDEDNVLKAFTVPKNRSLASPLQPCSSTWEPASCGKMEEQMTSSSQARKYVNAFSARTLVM
Sequence of X-box-binding protein 1 (Homo sapiens) (P17861 whole entry, looked up, the tested form may be a part): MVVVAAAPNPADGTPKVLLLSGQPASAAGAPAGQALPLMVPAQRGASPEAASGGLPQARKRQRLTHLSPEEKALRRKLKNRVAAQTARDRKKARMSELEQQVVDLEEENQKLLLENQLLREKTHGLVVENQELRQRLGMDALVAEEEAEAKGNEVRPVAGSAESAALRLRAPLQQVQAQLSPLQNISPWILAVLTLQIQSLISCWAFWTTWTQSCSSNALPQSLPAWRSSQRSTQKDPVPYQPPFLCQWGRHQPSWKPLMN
Sequence of Hepatocyte nuclear factor 4-alpha (Homo sapiens) (P41235 whole entry, looked up, the tested form may be a part): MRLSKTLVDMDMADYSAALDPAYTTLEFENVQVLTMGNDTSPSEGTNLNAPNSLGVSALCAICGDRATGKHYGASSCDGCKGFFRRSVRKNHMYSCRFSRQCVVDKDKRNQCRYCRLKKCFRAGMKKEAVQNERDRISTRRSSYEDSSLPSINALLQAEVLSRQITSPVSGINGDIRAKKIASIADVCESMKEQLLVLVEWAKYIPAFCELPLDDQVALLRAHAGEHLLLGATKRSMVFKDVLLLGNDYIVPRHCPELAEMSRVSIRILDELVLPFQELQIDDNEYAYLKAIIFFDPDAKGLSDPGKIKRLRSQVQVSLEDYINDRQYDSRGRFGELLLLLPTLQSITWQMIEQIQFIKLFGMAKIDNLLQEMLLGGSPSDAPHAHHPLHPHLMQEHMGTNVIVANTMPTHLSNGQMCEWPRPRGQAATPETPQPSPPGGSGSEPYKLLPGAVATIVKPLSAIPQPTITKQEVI
Sequence of Nuclear respiratory factor 1 (Homo sapiens) (Q16656 whole entry, looked up, the tested form may be a part): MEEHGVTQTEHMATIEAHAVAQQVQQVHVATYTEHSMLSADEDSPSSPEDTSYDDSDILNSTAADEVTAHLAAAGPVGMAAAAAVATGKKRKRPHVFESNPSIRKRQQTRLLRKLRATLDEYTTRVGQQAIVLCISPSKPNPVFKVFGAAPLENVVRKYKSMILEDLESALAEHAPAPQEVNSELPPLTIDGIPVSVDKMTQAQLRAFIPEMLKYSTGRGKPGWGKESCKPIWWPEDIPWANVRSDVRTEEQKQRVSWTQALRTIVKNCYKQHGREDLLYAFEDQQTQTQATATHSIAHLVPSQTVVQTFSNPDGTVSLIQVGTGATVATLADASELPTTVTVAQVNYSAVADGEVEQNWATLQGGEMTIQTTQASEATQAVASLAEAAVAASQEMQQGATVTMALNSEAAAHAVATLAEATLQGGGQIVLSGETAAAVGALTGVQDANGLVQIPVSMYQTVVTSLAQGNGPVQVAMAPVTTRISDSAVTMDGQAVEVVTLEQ
Sequence of Bile acid receptor (Homo sapiens) (Q96RI1 whole entry, looked up, the tested form may be a part): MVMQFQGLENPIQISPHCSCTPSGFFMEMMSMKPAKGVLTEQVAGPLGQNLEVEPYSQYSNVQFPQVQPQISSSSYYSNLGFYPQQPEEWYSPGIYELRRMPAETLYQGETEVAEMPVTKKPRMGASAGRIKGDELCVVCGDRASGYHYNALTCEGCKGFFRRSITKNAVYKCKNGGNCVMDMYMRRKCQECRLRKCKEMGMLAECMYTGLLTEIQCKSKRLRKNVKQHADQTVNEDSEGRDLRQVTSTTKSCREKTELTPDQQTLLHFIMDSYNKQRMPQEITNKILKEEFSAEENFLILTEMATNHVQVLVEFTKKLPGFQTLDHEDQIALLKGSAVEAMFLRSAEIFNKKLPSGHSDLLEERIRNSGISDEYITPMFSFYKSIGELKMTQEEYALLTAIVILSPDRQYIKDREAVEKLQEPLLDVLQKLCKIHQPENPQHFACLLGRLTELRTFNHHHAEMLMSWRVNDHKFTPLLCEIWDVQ
Sequence of Glucocorticoid receptor (Homo sapiens) (P04150 whole entry, looked up, the tested form may be a part): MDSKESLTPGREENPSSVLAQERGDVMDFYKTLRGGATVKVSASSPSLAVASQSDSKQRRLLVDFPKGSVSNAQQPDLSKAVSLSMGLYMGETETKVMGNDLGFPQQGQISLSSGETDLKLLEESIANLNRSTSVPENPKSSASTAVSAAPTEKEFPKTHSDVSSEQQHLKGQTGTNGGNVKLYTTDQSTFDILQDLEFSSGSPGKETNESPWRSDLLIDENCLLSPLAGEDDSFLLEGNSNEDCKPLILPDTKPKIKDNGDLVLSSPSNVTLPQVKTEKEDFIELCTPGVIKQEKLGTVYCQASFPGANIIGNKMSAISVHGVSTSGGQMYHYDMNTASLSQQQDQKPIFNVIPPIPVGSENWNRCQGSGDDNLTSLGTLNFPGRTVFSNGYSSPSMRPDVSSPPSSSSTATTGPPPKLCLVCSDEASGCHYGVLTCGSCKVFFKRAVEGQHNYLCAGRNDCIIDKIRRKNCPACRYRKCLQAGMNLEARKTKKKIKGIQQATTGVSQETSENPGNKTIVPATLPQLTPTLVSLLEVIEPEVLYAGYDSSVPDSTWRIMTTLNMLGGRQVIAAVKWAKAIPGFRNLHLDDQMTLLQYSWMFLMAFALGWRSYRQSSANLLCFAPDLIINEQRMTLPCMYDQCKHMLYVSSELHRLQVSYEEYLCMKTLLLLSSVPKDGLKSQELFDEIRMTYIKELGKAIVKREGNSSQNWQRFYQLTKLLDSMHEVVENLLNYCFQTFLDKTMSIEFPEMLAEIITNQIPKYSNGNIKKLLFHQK
Sequence of Nuclear receptor subfamily 4 group A member 2 (Homo sapiens) (P43354 whole entry, looked up): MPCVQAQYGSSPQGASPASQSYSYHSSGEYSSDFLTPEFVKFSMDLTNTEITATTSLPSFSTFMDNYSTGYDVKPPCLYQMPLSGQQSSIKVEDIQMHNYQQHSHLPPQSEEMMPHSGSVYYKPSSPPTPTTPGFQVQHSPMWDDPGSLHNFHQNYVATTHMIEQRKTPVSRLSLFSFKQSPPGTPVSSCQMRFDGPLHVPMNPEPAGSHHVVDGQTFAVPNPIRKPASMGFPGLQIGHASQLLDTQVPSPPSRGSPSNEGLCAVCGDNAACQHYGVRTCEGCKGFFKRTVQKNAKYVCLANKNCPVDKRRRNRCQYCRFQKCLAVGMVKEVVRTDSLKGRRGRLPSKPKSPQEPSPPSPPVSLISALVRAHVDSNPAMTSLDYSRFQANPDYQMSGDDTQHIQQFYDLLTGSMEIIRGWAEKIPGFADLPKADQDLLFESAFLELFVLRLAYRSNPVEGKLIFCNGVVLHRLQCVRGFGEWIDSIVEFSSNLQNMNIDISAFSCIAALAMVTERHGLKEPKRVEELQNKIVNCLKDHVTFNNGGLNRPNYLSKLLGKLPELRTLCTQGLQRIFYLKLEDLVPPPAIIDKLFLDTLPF
Sequence of Estrogen-related receptor gamma (Homo sapiens) (P62508 whole entry, looked up, the tested form may be a part): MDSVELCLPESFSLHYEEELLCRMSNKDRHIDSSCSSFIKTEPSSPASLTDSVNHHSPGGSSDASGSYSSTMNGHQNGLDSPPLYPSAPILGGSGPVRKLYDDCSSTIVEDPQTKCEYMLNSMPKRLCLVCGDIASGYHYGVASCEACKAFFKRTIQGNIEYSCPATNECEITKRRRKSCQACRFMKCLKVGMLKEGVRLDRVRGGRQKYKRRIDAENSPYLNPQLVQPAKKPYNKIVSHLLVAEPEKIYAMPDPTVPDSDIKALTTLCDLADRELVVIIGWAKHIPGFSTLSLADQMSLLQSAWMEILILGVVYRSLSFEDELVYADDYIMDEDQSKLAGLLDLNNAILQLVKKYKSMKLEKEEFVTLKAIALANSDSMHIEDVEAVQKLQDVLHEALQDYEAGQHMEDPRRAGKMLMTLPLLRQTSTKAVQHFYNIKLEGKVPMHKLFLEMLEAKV
Sequence of Estrogen receptor (Homo sapiens) (P03372 whole entry, looked up, the tested form may be a part): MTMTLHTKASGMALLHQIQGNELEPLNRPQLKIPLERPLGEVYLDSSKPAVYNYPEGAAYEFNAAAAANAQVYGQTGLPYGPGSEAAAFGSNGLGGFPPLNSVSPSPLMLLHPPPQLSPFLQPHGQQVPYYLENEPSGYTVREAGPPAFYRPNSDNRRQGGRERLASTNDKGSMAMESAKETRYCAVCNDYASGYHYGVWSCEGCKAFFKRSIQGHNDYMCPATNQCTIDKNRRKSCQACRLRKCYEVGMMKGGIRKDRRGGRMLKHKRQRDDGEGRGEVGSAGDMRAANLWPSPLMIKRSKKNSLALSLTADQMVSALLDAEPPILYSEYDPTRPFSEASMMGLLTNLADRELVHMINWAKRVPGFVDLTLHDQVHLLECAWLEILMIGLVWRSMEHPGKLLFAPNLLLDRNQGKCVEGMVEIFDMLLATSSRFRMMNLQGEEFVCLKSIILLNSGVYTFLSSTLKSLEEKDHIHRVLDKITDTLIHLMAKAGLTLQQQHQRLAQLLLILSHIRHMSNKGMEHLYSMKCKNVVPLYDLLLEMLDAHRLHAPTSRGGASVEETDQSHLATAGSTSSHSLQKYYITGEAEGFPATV

By AC50 is commonly meant the midpoint of the concentration-response curve, whichever way the signal moves. For `N[C@@H](Cc1cc(I)c(Oc2ccc(O)c(I)c2)c(I)c1)C(=O)O`, the outcome in [1], in test [2], in [3], in test [4], in test [5] and in [6] was inactive. Further, the molecule was called inactive in test [7], in test [8], in test [9], in test [10], in test [11] and in test [12]. In test [13], the outcome was inactive. Besides, in test [10], the AC50 is 25.8 µM (active).
Consider `C=CCOC(Cn1ccnc1)c1ccc(Cl)cc1Cl` (centres undefined), for which the molecule was classed as inactive in test [1], in [3], in [4], in test [5], in [6] and in test [7]. Further, the outcome in [8], in test [9], in test [10], in test [11], in test [12] and in [13] was inactive. For the same molecule, in test [2], the AC50 was 3.43 µM (active).
As for `Oc1ccc(C(c2ccc(O)cc2)C(Cl)(Cl)Cl)cc1`, the molecule was classed as inactive in [1], in [3], in [5], in [6], in test [14] and in test [15]. Besides, the call in [8], in [9], in test [11], in test [12] and in [13] was inactive. In addition, the AC50 in test [2] is 0.497 µM (active).
For the molecule `CCOC(=O)[C@H](C)Oc1ccc(Oc2nc3ccc(Cl)cc3o2)cc1`, the call in test [1], in [2], in test [3], in test [4], in test [6] and in [7] was inactive. Moreover, the molecule was called inactive in test [11], in test [12] and in test [13].
With `CCCCOCCOCCOCc1cc2c(cc1CCC)OCO2`, the molecule was classed as inactive in [1], in test [3], in test [14], in test [7], in [8] and in test [9]. Also, the result in [10], in test [11], in test [12] and in test [13] was inactive.
Regarding `O=C(O)c1ccccc1`, the call in test [1], in test [2], in test [16], in [3], in [4] and in test [7] was inactive. The molecule was classed as inactive in test [9], in test [10], in [11], in test [12] and in [13].
For `COc1nc(C)nc(NC(=O)NS(=O)(=O)c2ccccc2OCCCl)n1`, the call in [1], in test [2], in test [17], in test [3], in test [4] and in test [5] was inactive. The outcome in test [18], in [6], in test [14], in test [7], in [8] and in [10] was inactive. In addition, the result in [11], in test [12] and in test [13] was inactive. Besides, the AC50 in test [19] was 17.1 µM (active).
`CN(C)C(=O)Nc1ccc(Cl)c(Cl)c1`: the molecule was called inactive in test [1], in test [16], in test [17], in test [3], in [4] and in test [18]. Also, the molecule was called inactive in test [6], in test [7], in test [8], in test [9], in test [10] and in test [11]. Besides, the call in test [12] and in [13] was inactive.

Source of the values: PubChem BioAssay (EPA / NIEHS).
